# KB-3-1 cytotox – KB-3-1 parental cell cytotoxicity; Potency, µM (top dose mostly 46.1 µM), actives largely listed as cytotoxic; AID 1347075; KB-3-1 viability, CellTiter-Glo ATP luminescence, 72 h; hit rate 1.4% among 400,000; note: % is set by controls: 0 for no effect and ±100 for the full control effect; nearly all actives have a fitted effect of over 60% in size
#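 Cytotoxicity in the drug-sensitive parental line KB-3-1 was scored as loss of CellTiter-Glo luminescence following 72 h incubation with compound. Values come from curve fitting of normalized concentration-response data.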
# ELG1 DNA repair – ELG1-dependent DNA repair inhibition; HEK293T ELG1-luciferase reporter, luminescence, 16 h; DNA damage induced by 5-fluorouridine; Potency, µM (titrated, usually from 46.1 µM), for the others: top-dose activity change, negative = inhibition, actives largely listed as inhibitors; hit rate 2.3% among 330,000; AID 504467; note: % is set by controls: 0 for no effect and ±100 for the full control effect; nearly all actives have a fitted effect of over 55% in size
#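 Luminescence from the luciferase reporter, measured 30 min after ONE-Glo reagent at room temperature, was the read-out. Beforehand, 2,000 cells per well were exposed for 16 hr at 37 °C to 5-fluorouridine together with compound or vehicle.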
# MCF10A rerep – induces DNA re-replication in MCF 10a normal breast cells; Potency, µM (highest dose often 46.1 µM), inactives show at the highest dose activity, positive = re-replication, usual class: activators; hit rate 2.9% among 350,000; MCF 10A DNA re-replication, Hoechst nuclear intensity, 48 h; note: % of control where 0% means no effect; nearly all actives have a fitted effect of over 50% in size
# SW480 rereplic – induces DNA re-replication in SW480 colon adenocarcinoma cells; SW480 DNA re-replication, Hoechst DNA content imaging, 48 h; Potency, µM (titrated, usually from 46.1 µM), inactives show at the top dose re-replication activation, hits mostly activators; hit rate 1.8% among 340,000; AID 624297; note: % of control where 0% means no effect; nearly all actives have a fitted effect of over 55% in size
#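 250 cells/well; 23 nL cpd via pin tool; 48 hr, 37 C, 5% CO2; Hoechst 40 min; imager read of total nuclear intensity, ex 405/em 500-530 nm.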
# KB-V1 cytotox – KB-V1 MDR subline cytotoxicity. Potency, µM (titrated, usually from 46.1 µM), actives largely listed as cytotoxic. KB-V1 MDR cells viability, CellTiter-Glo, 72 h. hit rate 3.4% among 400,000; note: % is set by controls: 0 for no effect and ±100 for the full control effect; nearly all actives have a fitted effect of over 60% in size
#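 KB-V1 cells (P-gp-expressing MDR subline of KB-3-1) in phenol-red-free DMEM with 10% FBS were exposed to library compounds over a concentration series for 72 h at 37 degrees C. Viability read by CellTiter-Glo luminescence; concentration-effect curves fitted after normalization.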
# The depositor's hits bear a star; i = inactive; ? = inconclusive; . = no result shown; ! = a repeat was not active. Most compounds without a hit are left out; they make up all but 8.2% or so of the library. Calls come from the whole dose curve; as a rule, active = well fitted curve in the direction sought with a large enough effect; inconclusive = small, poorly fitted or top-dose-only effect, or another doubt; inactive = no such curve, though single readings can be large; an effect the other way counts as inactive or inconclusive. Potency is the fitted concentration of half-maximal effect.
SMILES,KB-3-1 cytotox,ELG1 DNA repair,MCF10A rerep,SW480 rereplic,KB-V1 cytotox
COc1cc(C(=O)/C=C/Nc2ccc(NC(C)=O)cc2)cc(OC)c1OC,i,?,13µM*,2%,21µM*
COC(=O)C1=C(C)N(Cc2cccnc2)C(=O)/C1=C\c1sccc1C,i,21µM*,3%,-6%,i
COc1ccc(C)cc1NC(=O)NCc1cccn1Cc1ccccc1,i,.,.,.,i
CCNC(=S)N/N=C/c1cccc(C)c1,i,?,-1%,1%,i
CCOC(=O)c1c(C)[nH]c(C=O)c1Cc1cccc(Cl)c1,18µM*,-2%,27%,10%,15µM*
Cc1ccc(N(CC(N)=O)C2SC(=O)N(Cc3ccccc3)C2=O)cc1 (stereo unspecified),i,2%,21µM*,?,i
COc1ccc(OC)c(-c2cc(C(=O)Nc3c(C)nn(Cc4ccccc4C)c3C)no2)c1,i,26µM*,-13%,8%,i
CSc1ccc(CNC(=O)CCn2ccc3cc(S(=O)(=O)N4CCC(C)CC4)ccc32)cc1,i,.,.,.,i
COC(C(=O)C(O)C(C)O)C1Cc2cc3cc(OC4CC(OC5CC(O)C(O)C(C)O5)C(O)C(C)O4)c(C)c(O)c3c(O)c2C(=O)C1OC1CC(OC2CC(OC3CC(C)(O)C(O)C(C)O3)C(O)C(C)O2)C(O)C(C)O1 (stereo unspecified),0.0052µM*,.,?,-23%,i
CCn1c(=O)c(=O)[nH]c2cc(C(=O)NC3CCCc4ccccc43)ccc21 (stereo unspecified),10µM*,?,?,?,i
COC(=O)c1c(-c2ccc(OC)c(OC)c2)csc1N,i,?,-1%,-4%,i
CCOC(=O)c1c(NC(=O)/C=C/c2ccc(OCC)cc2)sc2c1CCCC2,i,.,.,.,i
O=c1[nH]c(CN2CCN(c3ccc([N+](=O)[O-])cc3)CC2)nc2ccsc12,16µM*,?,-3%,0%,18µM*
CCCCn1cc(S(=O)(=O)c2ccc(F)cc2)c(=O)c2ccccc21,i,.,.,.,i
CN(C)CCOc1cc(Cl)cc(Cl)c1,i,?,-9%,0%,i
CC(C)=CCC1C(=O)N(c2ccccc2)N(c2ccccc2)C1=O,.,.,30µM*,?,.
CC(C)C(=O)Nc1cccc(C(=O)Nc2nnc(CC(C)(C)C)s2)c1,i,.,.,.,i
COC(=O)c1cc(S(=O)(=O)NCCN2CCOCC2)cn1C,i,14%,3%,?,?
COc1ccccc1/C=C\C(=O)NCC(=O)N/N=C/c1ccc(O)cc1O,i,23µM*,?,-3%,i
NCCCn1c(C(=O)c2cc(Cl)c(N)c(Cl)c2)c2ccc([N+](=O)[O-])cc2[n+]1[O-],?,?,71%,1µM*,i
CCCCN1C(=O)c2ccc(C(=O)Nc3ccc(C)c(S(=O)(=O)N(C)C)c3)cc2C1=O,?,?,13%,0%,12µM*
COCCCn1c(SCc2nnc(-c3ccc(OC)c(OC)c3)o2)nnc1-c1ccncc1,i,-29%,-4%,-7%,i
COC(=O)c1ccccc1NC(=O)c1cc(CN2CCCC2)on1,i,.,.,.,i
O=C(N[C@H]1CC[C@H](CCNC(=O)C2CC2)O[C@@H]1CO)c1ccccn1,i,.,.,.,i
O=[N+]([O-])c1cc(Cl)ccc1N1CCN(c2ccccc2O)CC1,i,-23%,?,?,?
CCC(C)(C)C1CCc2c(sc(N)c2C(N)=O)C1 (stereo unspecified),i,-20%,?,1%,i
Cc1ccc(CSc2nc3ccc(NC(=O)CC(C)C)cc3s2)cc1,?,.,.,.,i

# Screens (PubChem BioAssay)
